Experimental data published in the supplement of paper PMC6555819.

Tests used:
Assay in all cases: PBM binding z-score (relative to random genomic background probes); higher = stronger binding; sequences stand for … in GC…GCGATTGACAGCGTAGAATGAAGG
[1] = tested on: FXR:RXRa (NR concentration 270 nM, RXRa partner concentration 90 nM)
Method in brief: (§1)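 For binding z-scores, the reference was random background probes on custom Agilent 4×180K protein-binding microarrays. These arrays were incubated 1 h with ligand-free nuclear receptor dimers in PBS pH 7.4, 2% milk, 0.02% Triton X-100, 1 mM DTT, 0.2 mg/mL BSA and 0.4 mg/ml salmon testes DNA. Fluorescence was scanned after antibody detection of each partner (one per run) and regression-normalized.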

[2] = tested on: LXRa:RXRa (NR concentration 270 nM, RXRa partner concentration 90 nM)
Method in brief: as §1

[3] = tested on: LXRa homodimer (NR concentration 270 nM)
Method in brief: as §1

[4] = tested on: LXRb:RXRa (NR concentration 270 nM, RXRa partner concentration 90 nM)
Method in brief: as §1

[5] = tested on: LXRb homodimer (NR concentration 270 nM)
Method in brief: as §1

[6] = tested on: PPARa:RXRa (NR concentration 270 nM, RXRa partner concentration 90 nM)
Method in brief: as §1

[7] = tested on: PPARg:RXRa (NR concentration 180 nM, RXRa partner concentration 90 nM)
Method in brief: as §1

[8] = tested on: PPARg:RXRa 270nM:90nM, anti-RXR (NR concentration 270 nM, RXRa partner concentration 90 nM)
Method in brief: as §1

[9] = tested on: PPARg:RXRa 30nM:10nM, anti-RXR (NR concentration 30 nM, RXRa partner concentration 10 nM)
Method in brief: as §1

[10] = tested on: PPARg:RXRa 90nM:30nM, anti-RXR (NR concentration 90 nM, RXRa partner concentration 30 nM)
Method in brief: as §1

[11] = tested on: PPARg:RXRa DBDmut IVT, anti-RXR (DBD mutation: RXRa K156A/R161A, NR concentration 270 nM, RXRa partner concentration 90 nM)
Method in brief: as §1

[12] = tested on: PPARg:RXRa IVT, anti-PPARg (NR concentration 270 nM, RXRa partner concentration 90 nM)
Method in brief: as §1

[13] = tested on: PPARg DBDmut:RXRa IVT, anti-PPARg (DBD mutation: PPARg1 K132A/R137A, NR concentration 270 nM, RXRa partner concentration 90 nM)
Method in brief: as §1

[14] = tested on: PPARg DBDmut IVT, anti-PPARg (DBD mutation: PPARg1 K132A/R137A, NR concentration 270 nM)
Method in brief: as §1

[15] = tested on: PPARg homodimer (NR concentration 180 nM)
Method in brief: as §1

[16] = tested on: PXR:RXRa (NR concentration 270 nM, RXRa partner concentration 90 nM)
Method in brief: as §1

[17] = tested on: PXR homodimer (NR concentration 270 nM)
Method in brief: as §1

[18] = tested on: RARa:RXR (NR concentration 270 nM, RXRa partner concentration 90 nM)
Method in brief: as §1

[19] = tested on: RARa homodimer (NR concentration 270 nM)
Method in brief: as §1

[20] = tested on: RARb:RXRa (NR concentration 270 nM, RXRa partner concentration 90 nM)
Method in brief: as §1

Row | Sequence | PBM binding z-score [1] | PBM binding z-score [2] | PBM binding z-score [3] | PBM binding z-score [4] | PBM binding z-score [5] | PBM binding z-score [6] | PBM binding z-score [7] | PBM binding z-score [8] | PBM binding z-score [9] | PBM binding z-score [10] | PBM binding z-score [11] | PBM binding z-score [12] | PBM binding z-score [13] | PBM binding z-score [14] | PBM binding z-score [15] | PBM binding z-score [16] | PBM binding z-score [17] | PBM binding z-score [18] | PBM binding z-score [19] | PBM binding z-score [20]
1 | AATACAGGGTCATCGTAGGGCAGAGTACGCACAG | 7.54 | 6.88 | 2.95 | 5.07 | 1.16 | 5.83 | 6.94 | 6.07 | 2.84 | 4.96 | 3.16 | 4.29 | 1.4 | 0.756 | 3.57 | 5.4 | 0.861 | 5.26 | 0.97 | 4.7
2 | CAAACTAGGTCACCTGAAGGTCAAAGTCCGCATG | 5.8 | 5.89 | 5.41 | 5.04 | 1.6 | 5.79 | 9.15 | 7.17 | 5.48 | 7.17 | 8.35 | 8.25 | 1.4 | 0.822 | 7.4 | 5.61 | 2.75 | 7.1 | 2.19 | 5.14
3 | TCTAGTTGGTCAAAAGTCACACACTCGAAATGCG | 1.12 | 1.12 | 0.475 | 1.12 | 0.73 | 3.03 | 5.72 | 6.29 | 6.15 | 7.23 | 2.33 | 2.69 | 0.872 | 1.33 | 2 | 1.02 | 0.426 | 1.64 | 1.24 | 1.35
4 | TCTCGGAGGACACGGAAGGTCAGAGCTCGACATC | 2.08 | 1.8 | 1.19 | 1.33 | -0.694 | 2.04 | 0.365 | 1.4 | 2.23 | 1.53 | 1.04 | 1.13 | -0.462 | -0.403 | 1.27 | 2.53 | 0.114 | 2.45 | -0.138 | 3.44
5 | GCGACTGGGGCGAAGCAGGTTACCATAAGGTTGG | -0.35 | -0.539 | -0.81 | -0.315 | -1.13 | 0.234 | 0.378 | -0.549 | -0.972 | -0.732 | 0.93 | 0.737 | -1.9 | -1.09 | -0.411 | -0.249 | -0.709 | -0.0547 | -0.898 | 0.235
6 | ATCTCTAGGTAAGACTCCGTTCAGTGAAGAACGC | 0.49 | 0.425 | 0.698 | 0.0873 | 0.894 | -0.00199 | 0.087 | 0.169 | 0.111 | 0.441 | 2.22 | 1.25 | 0.571 | 0.804 | 1.16 | 0.0673 | 0.0511 | 0.105 | 0.882 | 0.229
7 | TCTGCTAGGTAAACGATGGTCAGCTAATCTGCTA | -0.588 | -0.334 | -0.988 | -0.606 | -1.07 | -0.0928 | -0.293 | 0.636 | 1.68 | 1.22 | 1.06 | 0.192 | -0.37 | -0.397 | -1.72 | -0.369 | -0.821 | -0.233 | -1.63 | -0.0745
8 | CCTGCTAGGTCAATGTTCAGCTAAAGCAGCTCGC | 3.04 | 2.39 | -0.0143 | 1.52 | 0.516 | 3 | 2.51 | 3.63 | 0.934 | 2.93 | 4.27 | 3.55 | -0.21 | -0.461 | 1.39 | 0.795 | -0.474 | 1.54 | -0.305 | 3.8
9 | TCTTGTAGATCAAGCAGGTTAAGAACGCCTGAGT | 0.558 | 0.44 | -0.0745 | 0.534 | -0.492 | 0.851 | -0.197 | 1.21 | 2.6 | 1.7 | 1.42 | 0.613 | -0.194 | -0.44 | -0.0997 | 0.399 | 0.197 | 0.48 | -0.305 | 0.23
10 | ATGTCTAGGTAAAGATAGTTCAGTGAATGCAAAT | 0.0456 | 4.09 | 0.552 | 0.617 | 0.0209 | 0.376 | 0.701 | 0.217 | 0.312 | 0.184 | 1.16 | 1.51 | 0.413 | 1.23 | 0.188 | 0.798 | 0.588 | 0.428 | 0.724 | 0.63
11 | TCTCGTAGATCAAGCAGGTTAAGAAAGCCTGAGT | -0.462 | -0.196 | -0.257 | -0.0905 | -1.19 | 0.4 | -0.54 | 0.861 | 2.47 | 1.83 | 1.63 | -0.598 | -0.611 | -0.106 | -0.511 | 0.225 | -0.267 | 0.111 | -0.712 | -0.255
12 | GTACCAAGATGAATAGGTCGTTGATGAGTAGGCG | -0.271 | -0.137 | -0.17 | -0.161 | -0.482 | 0.287 | 0.526 | -0.163 | -0.282 | -0.197 | -0.366 | -0.096 | -0.257 | 0.255 | 0.369 | -0.0822 | 0.0588 | 0.0569 | 0.21 | 0.0592
13 | TCTAGCAGGCCAGAGGGTCATTCAAGAGGTACGG | 1.45 | 1.27 | -0.353 | 1.51 | -1.01 | 2.71 | 1.54 | 3.08 | 2.26 | 2.98 | 0.912 | 0.374 | -1.21 | -1.66 | 0.751 | 2.2 | -0.364 | 2.79 | -0.545 | 2.17
14 | TCTAGTTGGTCACGGAGGTCACACCCGACGGGTA | 3.19 | 3.31 | 2.4 | 3.2 | 0.762 | 3.73 | 3.54 | 4.03 | 3.5 | 3.66 | 2.48 | 4.28 | 1.28 | 1.19 | 2.95 | 4.15 | 1.24 | 4.2 | 1.58 | 3.79
